Screens (PubChem)
IMPase inh = IMPase inhibition in cells; inhibition (IP1 accumulation), % at 46.1 µM; 120,000 tested, under 10 active; CHO-M1 cells, IP1 accumulation, HTRF TR-FRET ratio; P97697; active = well fitted curve in the direction sought with a large enough effect in the signal ratio, not every such curve was filed as active; inconclusive = small, poorly fitted or top-dose-only effect, or a change in a side signal; inactive = no such curve, though single readings can be large or run the other way; the % refers to the signal ratio;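 note: cells stimulated with carbachol in lithium chloride buffer; plate controls were DMSO basal wells for no effect and reference inhibitor wells for full effect; higher means more IMPase inhibition seen as more IP1 and lower FRET ratio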
Target sequence (P97697 whole entry, looked up): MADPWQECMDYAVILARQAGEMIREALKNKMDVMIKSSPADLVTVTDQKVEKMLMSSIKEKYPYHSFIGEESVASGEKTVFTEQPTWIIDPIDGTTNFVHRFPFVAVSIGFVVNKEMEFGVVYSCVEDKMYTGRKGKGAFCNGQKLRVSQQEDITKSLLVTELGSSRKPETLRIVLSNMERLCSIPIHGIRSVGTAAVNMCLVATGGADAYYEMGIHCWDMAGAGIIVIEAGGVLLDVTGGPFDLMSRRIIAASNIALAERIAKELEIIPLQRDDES
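CHO-M1 cells (CHO stably expressing M1 receptor), compound up to 46 uM final, stimulated with carbachol (50 uM as added) in buffer with 50mM LiCl, pH 7.4, 30 min at 37C. Cytosolic IP1 read by TR-FRET; AC50 from Hill fits.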
HPGD block = inhibitors of human 15-hydroxyprostaglandin dehydrogenase (HPGD). purified HPGD, NADH fluorescence kinetic, PGE2 substrate. Potency, µM, inactives show at the highest dose activity change, negative = inhibition, most hits filed as inhibitors. 150,000 compounds, 4.3% hits; note: potency is the fitted concentration of half-maximal effect
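NADH formation kinetics: reaction with 30 uM PGE2 and 1 mM NAD+ (final), 20 nM enzyme, Tris-HCl pH 8 with Tween 20, after 15 min compound preincubation at room temperature. Fluorescence change, last versus first of five reads.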
PNC inhibitor = blocks assembly of the perinucleolar compartment | 140,000 compounds, 3.1% hits | PC3M PTB-GFP, PNC prevalence imaging, 16 h; stronger effect = lower value | AID 2417 | activity change (PNC), negative = inhibition, % at 10 µM;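 active = readout at or below -70, meaning at least 70% loss of cells showing the perinucleolar compartment, a nuclear body marking cancer cells; inconclusive = readout between -30 and a set limit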;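 note: plate controls were DMSO wells for no effect and camptothecin positive control wells for full effect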
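PC3M cells stably expressing PTB-GFP, 750–1000 cells/well, treated 16 h at 37 °C with compound (23 nl of library stock), in duplicate. After paraformaldehyde fixation and Hoechst stain, imaged at 20x; PNC prevalence scored by image analysis.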
KinaseGlo FLuc = counter-screen: inhibitors of Kinase-Glo firefly luciferase. 200,000 compounds, 0.28% hits. Q27757. Potency, µM (top dose mostly 38.3 µM), inactives show top-dose activity change, negative = inhibition, actives largely listed as inhibitors. Kinase-Glo luciferase, ATP luminescence, 8 min; active = well fitted inhibition curve with a large enough effect; inconclusive = small, poorly fitted or top-dose-only effect; note: potency is the fitted concentration of half-maximal effect; nearly all actives have a fitted effect of over 60% in size
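Luminescence was the read-out, taken after 8-minute incubation at ambient temperature. Luciferase turned over luciferin with 10 uM ATP in imidazole pH 7.2 buffer containing KCl, MgCl2, Tween 20 and BSA.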
Lamin A splicing = modulators of lamin A splicing; HeLa LMNA splicing GFP/RFP minigene ratio, 48 h; Potency, µM (series often up to 46.1 µM), without a hit: at the top dose ratio change, negative = inhibition, hits mostly inhibitors; 200,000 compounds, 0.01% hits; AID 1487; active = well fitted inhibition curve with a large enough effect in the signal ratio, with a control signal flat, not every such curve was filed as active; inconclusive = small, poorly fitted or top-dose-only effect, or effect the other way, or a change in a side signal; the % refers to the signal ratio; note: potency is the fitted concentration of half-maximal effect
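S3 HeLa stable clones carrying a lamin A-EGFP splicing minigene plus DsRed2 were seeded at 600 cells/well in Opti-MEM with 2% FBS, pin-dosed and incubated 48 h at 37°C. Acumen cytometry (488 nm) gave the GFP/RFP total-intensity ratio.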
ALDH1A1 inh = ALDH1A1 (human) enzyme inhibition; P00352; Purified ALDH1A1, NADH fluorescence, propionaldehyde substrate; Potency, µM (doses to about 75.3 µM), inactives show top-dose activity, negative = inhibition, usual class: inhibitors; 220,000 compounds, 7.3% hits; AID 1030;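 note: potency is the fitted concentration of half-maximal effect; plate controls were no enzyme wells and a reference inhibitor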
Target sequence (P00352 whole entry, looked up): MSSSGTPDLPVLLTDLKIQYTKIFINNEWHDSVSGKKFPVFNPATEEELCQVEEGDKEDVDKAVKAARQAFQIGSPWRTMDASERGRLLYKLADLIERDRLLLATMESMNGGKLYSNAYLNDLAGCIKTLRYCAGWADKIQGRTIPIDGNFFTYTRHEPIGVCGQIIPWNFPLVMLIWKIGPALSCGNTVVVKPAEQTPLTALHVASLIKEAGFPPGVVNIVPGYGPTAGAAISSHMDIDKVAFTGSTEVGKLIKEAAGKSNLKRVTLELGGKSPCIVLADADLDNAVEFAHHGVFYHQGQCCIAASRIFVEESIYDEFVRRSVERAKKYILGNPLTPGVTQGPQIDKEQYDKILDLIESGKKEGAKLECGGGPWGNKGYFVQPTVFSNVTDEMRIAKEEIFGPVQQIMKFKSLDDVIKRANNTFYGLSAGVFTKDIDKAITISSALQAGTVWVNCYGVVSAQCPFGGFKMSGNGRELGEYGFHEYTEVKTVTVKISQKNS
* marks the source's active call; other numbers are inactive results; [ ] = dose if it differs, or a comment. A selection: hits, their analogues and other compounds. The true share with any hit is near 10%. Unless noted, calls come from the whole dose curve; as a rule, active = well fitted inhibition curve with a large enough effect (not every such curve was filed as active); inconclusive = small, poorly fitted or top-dose-only effect, or another doubt; inactive = no such curve, though single readings can be large or run the other way. Unless noted, % is set by controls: 0 for no effect and ±100 for the full control effect.

What do the screens show for `Cc1nnc(SCC(=O)Nc2cccc(S(=O)(=O)N(C)c3ccccc3)c2)s1`?
IMPase inh: 9; HPGD block: 0.022µM*; PNC inhibitor: 18; KinaseGlo FLuc: 6%; Lamin A splicing: inconclusive; ALDH1A1 inh: -2%

Results for Cc1ccc(N2CCN(CCC(=O)O)CC2)cc1 ?
HPGD block: -8%; KinaseGlo FLuc: -4%[7.66 µM]; ALDH1A1 inh: 8%[13.5 µM]

How did O=C(Nc1nc2ccccc2[nH]1)c1ccc(F)cc1 do in these assays?
IMPase inh: -1; HPGD block: -10%; PNC inhibitor: -1; KinaseGlo FLuc: inconclusive; Lamin A splicing: 4%; ALDH1A1 inh: 11%

How did COc1ccccc1-c1c(C)nn2c(N3CCN(c4cccc(Cl)c4)CC3)cc(C)nc12 do in these assays?
Lamin A splicing: -1%[46 µM]

What do the screens show for `COCCCn1c(SCc2ccccc2F)nc2c(sc3ccccc32)c1=O`?
Lamin A splicing: -3%[46 µM]

How did COc1cc(/C=C(\NC(C)=O)C(=O)Nc2ccccc2C)ccc1OC(C)=O do in these assays?
HPGD block: 0%; PNC inhibitor: 22; KinaseGlo FLuc: -1%; Lamin A splicing: -4%; ALDH1A1 inh: 28µM*

What do the screens show for `Cc1nn(-c2ccc(N3CCCCC3)nn2)c(C)c1CCC(=O)Nc1ccc(F)cc1F`?
Lamin A splicing: -12%[46 µM]

How did CCCCCCCCCC[Si](C)(C)CCC(=O)N[C@@H](Cc1ccc(C)cc1)c1ccccc1 do in these assays?
IMPase inh: 4

Results for C1=C(CCNc2ncnc3c2[nH]c2ccccc23)CCCC1 ?
IMPase inh: 5; HPGD block: -25%; PNC inhibitor: inconclusive; KinaseGlo FLuc: 1%; Lamin A splicing: inconclusive; ALDH1A1 inh: inconclusive

How did Cc1cccc(NC(=O)CSc2nnc([C@@H]3CCCN3C(=O)OC(C)(C)C)o2)c1C do in these assays?
IMPase inh: 4; HPGD block: -8%; PNC inhibitor: 5; KinaseGlo FLuc: 13%; Lamin A splicing: inconclusive; ALDH1A1 inh: 3.5µM*

How did CC(C)(C)c1ccc(NC(=O)COC(=O)CCN2C(=O)c3cccc([N+](=O)[O-])c3C2=O)cc1 do in these assays?
IMPase inh: 3; HPGD block: -7%; PNC inhibitor: 38; KinaseGlo FLuc: -1%; Lamin A splicing: 1%; ALDH1A1 inh: inconclusive

Results for CC1CCN(c2c(NCC3CCC(C(=O)NCc4ccccc4)CC3)c(=O)c2=O)CC1 (stereo not given) ?
HPGD block: 18µM*; PNC inhibitor: inconclusive; KinaseGlo FLuc: 1%; Lamin A splicing: -5%; ALDH1A1 inh: 9%

What do the screens show for `CCn1c(SCC(=O)NCc2ccco2)nc2ccccc2c1=O`?
KinaseGlo FLuc: -2%; ALDH1A1 inh: -7%

How did CCOc1ccc(NC(=O)CSC2=Nc3ccccc3C3=NC(Cc4ccccc4)C(=O)N23)cc1 (stereo not given) do in these assays?
Lamin A splicing: 13%[46 µM]

Results for COc1ccc(N(CCC#N)C(=O)/C(C#N)=C/c2cccs2)cc1 ?
KinaseGlo FLuc: 2%; Lamin A splicing: 10%[46 µM]; ALDH1A1 inh: 14µM*

How did COC(=O)c1ccc(NC(=O)CCc2c(C)nn(-c3ccc(N4CCOCC4)nn3)c2C)cc1 do in these assays?
Lamin A splicing: 14%[46 µM]

How did CCn1c(C(=O)N2CCc3ccccc3C2)cc2sccc21 do in these assays?
IMPase inh: 9; HPGD block: 3.2µM*; PNC inhibitor: -22; KinaseGlo FLuc: 2%; Lamin A splicing: -5%; ALDH1A1 inh: -2%

Results for Cc1cccc(OCC(=O)Nc2cccc(OCc3cc(=O)n4cccc(C)c4n3)c2)c1 ?
Lamin A splicing: -10%[46 µM]

How did O=C(COc1ccc(S(=O)(=O)N2CCCC2)cc1Cl)N1CCN(c2ccccc2)CC1 do in these assays?
IMPase inh: 9; HPGD block: -13%; PNC inhibitor: inconclusive; KinaseGlo FLuc: 2%; Lamin A splicing: inconclusive; ALDH1A1 inh: 18µM*

Results for CCOCCCNC(=O)C1CCN(c2nc3ccc(Cl)cc3[nH]2)CC1 ?
Lamin A splicing: -3%[46 µM]

Results for COc1ccc(CCNc2oc(Cc3cccc4ccccc34)nc2C#N)cc1OC ?
IMPase inh: 4; HPGD block: -28%; PNC inhibitor: 17; KinaseGlo FLuc: 0%; Lamin A splicing: inconclusive; ALDH1A1 inh: 7.1µM*

Results for CCN(CC)S(=O)(=O)c1ccc(F)c(C(=O)NCCCN2CCOCC2)c1 ?
IMPase inh: 4; HPGD block: -14%; PNC inhibitor: -117*; KinaseGlo FLuc: -7%; Lamin A splicing: 11%; ALDH1A1 inh: -1%

How did Cc1ccc(S(=O)(=O)Nc2cc(Cl)c3oc4c(c3c2)C(=O)CC(C)(C)C4)cc1 do in these assays?
IMPase inh: 0

Results for C=CCSc1nc2c(c(=O)[nH]c(=O)n2C)n1CC ?
IMPase inh: -1; HPGD block: 14µM*; PNC inhibitor: inconclusive; KinaseGlo FLuc: 1%; Lamin A splicing: 3%; ALDH1A1 inh: 14µM*

How did CCc1ccc(NC(=O)CCn2cnc3ccccc3c2=O)cc1 do in these assays?
Lamin A splicing: 2%[46 µM]

How did CCCN(CC1CC1)C(=O)CSc1nnc(-c2ccco2)n1N do in these assays?
ALDH1A1 inh: 32µM*

Results for O=S(=O)(NCc1csc(-c2ccccc2)n1)c1ccc(Cl)s1 ?
IMPase inh: -16; HPGD block: 18µM*; PNC inhibitor: 94; KinaseGlo FLuc: 3%; Lamin A splicing: 1%; ALDH1A1 inh: -3%

What do the screens show for `O=[N+]([O-])c1ccc(Nc2nc(Cl)nc(NCCO)n2)cc1`?
KinaseGlo FLuc: -1%; ALDH1A1 inh: 3%
